Laboratory results from PubChem BioAssay (NCATS).
“And” between values parts separate entries of the source, which are not always exact repeats. Identical values can stand only once. Inconclusive results are not listed. The source made the active and inactive calls. Unless noted, calls come from the whole dose curve; as a rule, active = well fitted curve in the direction sought with a large enough effect; inconclusive = small, poorly fitted or top-dose-only effect, or another doubt; inactive = no such curve, though single readings can be large; an effect the other way counts as inactive or inconclusive.

What was measured:
[1] = target: Glutathione peroxidase 1 (Homo sapiens) (UniProt P07203); assay: Primary qHTS Assay for Inhibitors of Recombinant Selenoprotein Glutathione Peroxidase 1 (GPX1) (AID 1845191); note: nearly all actives have a fitted effect of over 65% in size; for activity, negative = inhibition: % is set by controls: 0 for no effect and ±100 for the full control effect
Glutathione peroxidase 1 (Homo sapiens), sequence (P07203 whole entry, looked up): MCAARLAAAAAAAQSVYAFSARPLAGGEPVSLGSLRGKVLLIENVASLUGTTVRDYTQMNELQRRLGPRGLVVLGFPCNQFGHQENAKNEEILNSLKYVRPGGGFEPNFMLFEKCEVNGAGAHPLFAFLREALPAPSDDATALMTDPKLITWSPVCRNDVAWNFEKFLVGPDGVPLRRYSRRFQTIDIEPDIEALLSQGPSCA
In short: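 GPX1 10 nM, GR 100 nM, GSH 1 mM, NADPH 0.5 mM, CHP 0.5 mM (final). 30-min cpd preincubation, RT. Ex340/Em450 read t=0, t=15 min.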

[2] = target: Phospholipid hydroperoxide glutathione peroxidase GPX4 (Homo sapiens) (UniProt P36969); assay: Primary qHTS Assay for Inhibitors of Recombinant Selenoprotein Glutathione Peroxidase 4 (GPX4) (AID 1845192); note: series mostly up to about 50 µM; % is set by controls: 0 for no effect and ±100 for the full control effect; nearly all actives have a fitted effect of over 65% in size
Phospholipid hydroperoxide glutathione peroxidase GPX4 (Homo sapiens), sequence (P36969 whole entry, looked up): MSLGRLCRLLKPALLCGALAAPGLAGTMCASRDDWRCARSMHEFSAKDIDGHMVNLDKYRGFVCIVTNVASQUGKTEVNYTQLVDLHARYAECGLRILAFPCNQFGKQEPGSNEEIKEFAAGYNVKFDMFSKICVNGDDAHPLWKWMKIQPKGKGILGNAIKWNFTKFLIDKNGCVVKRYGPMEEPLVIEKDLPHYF
In short: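 qHTS, GR-coupled: GPX4 200 nM + cpd 30 min RT → GSH 1 mM, NADPH 0.5 mM, GR 100 nM → CHP 0.5 mM start; fluor 340/450 at t0 and t15 min; no-enzyme wells as control.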

[3] = target: Luciferin 4-monooxygenase (Photinus pyralis) (UniProt P08659); assay: Primary firefly luciferase (FLuc) qHTS assay for identification of artifact compounds. (AID 1845220); note: nearly all actives have a fitted effect of over 60% in size;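 for activity change, negative = inhibition: series mostly up to about 54 µM; plate controls were DMSO vehicle for no effect and no enzyme for full effect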
In short: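 Reaction readout was CCD-imaged luminescence, taken 5 min after adding 10 nM purified firefly enzyme to compound-treated wells holding 10 uM luciferin and ATP in pH 7.6 buffer.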

[4] = tested on: Nanoluciferase (engineered Oplophorus gracilirostris luciferase); assay: Primary Nanoluciferase (NLuc) qHTS assay for identification of artifact compounds. (AID 1845222);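 note: NLuc secreted into diluted conditioned medium of S16 cells; series mostly up to about 54 µM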
In short: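 Concentration-response data were obtained by luminescence after 5 min with Nano-Glo substrate at 1:100. The enzyme was diluted S16 NLuc-expressing cell medium, preincubated with compound for 15 min at RT. Curves were fitted with a 4-parameter Hill model.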

[5] = Primary redox qHTS assay for identification of artifact compounds. (AID 1845223);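 note: 0% = DMSO and 100% = reference compound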
In short: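 Redox-cycling detection via DTT (250 uM final) oxidation coupled to Amplex Red (25 uM)/HRP (250 mU/mL) in HBSS. 15 min preincubation plus 30 min after DTT, room temperature. Ex/Em 525/598 nm; 4-parameter Hill fit against DMSO and 10 uM DA3003.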

[6] = qHTS drug screen for cell cycle checkpoint inhibitors in PARPi-resistant BRCA-mutant ovarian cancer cell lines. (AID 1963452; calls by dose curve); settings: PEO1/OlaR viability, CellTiter-Glo luminescence, 96 h, stronger effect = lower value
In short: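 PEO1, PEO4 and PEO1/OlaR ovarian cancer cells, 600 per well, exposed 96 h at 37C to a dilution series. Viability read by CellTiter-Glo luminescence, normalized to DMSO and empty wells; activity summarized as Z-AUC.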

[7] = Primary fluorescence-based thiol-reactive (MSTI) qHTS assay for identification of artifact compounds. (AID 1845221); note: nearly all actives have a fitted effect of over 65% in size; note: potency is the fitted concentration of half-maximal effect
In short: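 Curve-fitted percent inhibition (4-parameter Hill) derived from fluorescence, Ex 525/Em 598 nm, scaled with Acetyl-MSTI and MSTI; 1 h incubation at room temperature.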

[8] = target: Cytochrome P450 3A4 (Homo sapiens) (UniProt P08684); assay: qHTS for inhibitors of CYP3A4 against the NCATS DSHEA and TCM libraries (AID 1919971);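 note: % is set by controls: 0 for no effect and ±100 for the full control effect; inhibition lowers luminescence from luciferin made by CYP3A4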
Cytochrome P450 3A4 (Homo sapiens), sequence (P08684 whole entry, looked up, canonical isoform): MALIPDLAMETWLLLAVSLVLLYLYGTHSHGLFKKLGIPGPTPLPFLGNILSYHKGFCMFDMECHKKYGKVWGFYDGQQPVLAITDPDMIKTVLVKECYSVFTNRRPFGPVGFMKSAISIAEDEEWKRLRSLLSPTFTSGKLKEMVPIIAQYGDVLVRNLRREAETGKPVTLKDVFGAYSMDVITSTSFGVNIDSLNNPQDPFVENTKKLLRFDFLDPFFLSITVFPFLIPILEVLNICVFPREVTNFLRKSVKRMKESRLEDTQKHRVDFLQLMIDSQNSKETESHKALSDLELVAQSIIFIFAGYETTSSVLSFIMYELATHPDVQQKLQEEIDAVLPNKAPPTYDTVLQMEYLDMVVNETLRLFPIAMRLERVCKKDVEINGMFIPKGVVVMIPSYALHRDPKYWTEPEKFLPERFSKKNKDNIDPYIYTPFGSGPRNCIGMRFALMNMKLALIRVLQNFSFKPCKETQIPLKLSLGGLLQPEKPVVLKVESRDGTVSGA
In short: (§1)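 Isoform-specific enzyme and substrate levels; enzyme-free wells as background. Reaction: 1x NADPH regenerating system, 30-45 min, room temperature, shielded from light; luminescent detection reagent added, 30 min.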

[9] = target: Cytochrome P450 2D6 (Homo sapiens) (UniProt P10635); assay: qHTS for inhibitors of CYP2D6 against the NCATS DSHEA and TCM libraries (AID 1919972); note: % is set by controls: 0 for no effect and ±100 for the full control effect
Cytochrome P450 2D6 (Homo sapiens), sequence (P10635 whole entry, looked up): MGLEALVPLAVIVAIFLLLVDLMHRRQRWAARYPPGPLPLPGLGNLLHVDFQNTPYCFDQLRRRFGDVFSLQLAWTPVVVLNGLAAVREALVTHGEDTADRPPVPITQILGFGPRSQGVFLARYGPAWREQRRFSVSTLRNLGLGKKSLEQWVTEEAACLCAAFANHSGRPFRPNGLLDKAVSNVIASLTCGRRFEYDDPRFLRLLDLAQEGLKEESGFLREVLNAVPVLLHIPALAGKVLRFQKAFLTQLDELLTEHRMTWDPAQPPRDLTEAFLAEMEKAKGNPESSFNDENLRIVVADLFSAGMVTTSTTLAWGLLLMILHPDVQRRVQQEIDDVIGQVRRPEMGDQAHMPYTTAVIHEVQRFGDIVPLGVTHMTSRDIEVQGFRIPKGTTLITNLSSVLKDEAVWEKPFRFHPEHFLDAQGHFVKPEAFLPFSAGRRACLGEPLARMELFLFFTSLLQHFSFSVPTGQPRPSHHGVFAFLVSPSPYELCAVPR
In short: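 qHTS, concentration–response format with most substances from 19.5 nM. CYP2D6 + pro-luciferin substrate, 15 min with compound, then 1x NADPH regen, 30–45 min RT dark. Glo detection 30 min, luminescence. Quinidine control.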

[10] = target: Cytochrome P450 2C19 (Homo sapiens) (UniProt P33261); assay: qHTS for inhibitors of CYP2C19 against the NCATS DSHEA and TCM libraries (AID 1919974);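 note: luminescence from luciferin released by CYP2C19 oxidation of a pro-luciferin substrate; % is set by controls: 0 for no effect and ±100 for the full control effect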
Cytochrome P450 2C19 (Homo sapiens), sequence (P33261 whole entry, looked up): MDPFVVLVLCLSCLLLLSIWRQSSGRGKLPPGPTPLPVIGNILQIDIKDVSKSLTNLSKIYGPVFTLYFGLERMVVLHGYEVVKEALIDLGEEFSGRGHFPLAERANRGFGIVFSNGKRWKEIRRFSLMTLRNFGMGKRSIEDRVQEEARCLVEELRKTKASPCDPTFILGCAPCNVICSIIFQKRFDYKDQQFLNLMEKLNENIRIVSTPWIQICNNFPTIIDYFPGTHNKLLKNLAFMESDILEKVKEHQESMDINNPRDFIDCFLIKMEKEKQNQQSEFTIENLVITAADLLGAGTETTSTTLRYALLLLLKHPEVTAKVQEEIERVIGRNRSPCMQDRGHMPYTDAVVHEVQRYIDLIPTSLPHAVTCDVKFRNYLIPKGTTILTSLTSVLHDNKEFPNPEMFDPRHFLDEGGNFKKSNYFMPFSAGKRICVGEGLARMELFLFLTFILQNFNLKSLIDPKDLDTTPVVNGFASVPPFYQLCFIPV
In short: as §1

[11] = KB-3-1 P-gp reporter qHTS against the NCATS DSHEA and TCM libraries (AID 1919975); note: 0% is about no effect
In short: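 KB-3-1 parental line, 1536-well qHTS: cells seeded, ~4 h attachment, pintool compound addition, ~72 h at 37C, then CellTiter-Glo, 30 min RT, luminescence. Concentration-response format.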

[12] = target: Cytochrome P450 1A2 (Homo sapiens) (UniProt P05177); assay: qHTS for inhibitors of CYPIA2 against the NCATS DSHEA and TCM libraries (AID 1919976);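 note: light from luciferin formed by CYP1A2 from a pro-luciferin substrate; series mostly up to about 37 µM; % is set by controls: 0 for no effect and ±100 for the full control effect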
Cytochrome P450 1A2 (Homo sapiens), sequence (P05177 whole entry, looked up): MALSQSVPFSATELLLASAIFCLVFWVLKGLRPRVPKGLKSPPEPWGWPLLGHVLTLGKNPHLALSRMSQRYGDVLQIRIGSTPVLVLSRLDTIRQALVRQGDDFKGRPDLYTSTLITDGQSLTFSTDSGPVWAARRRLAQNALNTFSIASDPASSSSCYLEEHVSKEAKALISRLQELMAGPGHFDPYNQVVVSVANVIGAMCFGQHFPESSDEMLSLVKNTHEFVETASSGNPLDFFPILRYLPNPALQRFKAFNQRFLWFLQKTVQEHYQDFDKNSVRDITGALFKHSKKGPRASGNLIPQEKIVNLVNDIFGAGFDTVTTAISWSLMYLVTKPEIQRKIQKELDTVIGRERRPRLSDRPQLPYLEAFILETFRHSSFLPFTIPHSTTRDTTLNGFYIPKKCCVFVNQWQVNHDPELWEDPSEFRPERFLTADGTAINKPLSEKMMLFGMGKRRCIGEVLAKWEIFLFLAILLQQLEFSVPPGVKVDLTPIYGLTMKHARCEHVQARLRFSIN
In short: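 Furafylline served as the plate control. Compounds met CYP1A2 and pro-luciferin substrate 15 min before NADPH regeneration solution (1x) was added; after 30-45 min at RT, P450-Glo reagent was added for 30 min and luminescence was measured.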

[13] = qHTS Counterscreen for compound interference against the NCATS DSHEA and TCM libraries (AID 1919978); settings: firefly luciferase detection reagent interference, luminescence;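 note: compounds preincubated with 1 µM D-luciferin or buffer before detection reagent; % of control where 0% means no effect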
In short: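 Compounds, titrated from 19.5 nM to 39.8 uM final, were pinned onto 1 uM D-luciferin or plain 100 mM potassium phosphate. After 15 min at room temperature, luciferin detection reagent was added for 30 min before the luminescence read.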

[14] = Dual reporter qHTS for agonist of Pregnane X Receptor (hPXR) against the NCATS DSHEA and TCM libraries: Fluorescence readout (AID 1920058); note: 0% is about no effect
In short: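 In this qHTS counter-read, reporter-bearing HepG2 cells in charcoal-stripped serum received substances for approximately 24 h before viability was assessed fluorometrically with CellTiter-Fluor.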

[15] = target: Nuclear receptor subfamily 1 group I member 2 (Homo sapiens) (UniProt O75469); assay: Dual reporter qHTS for agonist of Pregnane X Receptor (hPXR) against the NCATS DSHEA and TCM libraries: Luminescence readout (AID 1920059); note: 0% is about no effect
Nuclear receptor subfamily 1 group I member 2 (Homo sapiens), sequence (O75469 whole entry, looked up): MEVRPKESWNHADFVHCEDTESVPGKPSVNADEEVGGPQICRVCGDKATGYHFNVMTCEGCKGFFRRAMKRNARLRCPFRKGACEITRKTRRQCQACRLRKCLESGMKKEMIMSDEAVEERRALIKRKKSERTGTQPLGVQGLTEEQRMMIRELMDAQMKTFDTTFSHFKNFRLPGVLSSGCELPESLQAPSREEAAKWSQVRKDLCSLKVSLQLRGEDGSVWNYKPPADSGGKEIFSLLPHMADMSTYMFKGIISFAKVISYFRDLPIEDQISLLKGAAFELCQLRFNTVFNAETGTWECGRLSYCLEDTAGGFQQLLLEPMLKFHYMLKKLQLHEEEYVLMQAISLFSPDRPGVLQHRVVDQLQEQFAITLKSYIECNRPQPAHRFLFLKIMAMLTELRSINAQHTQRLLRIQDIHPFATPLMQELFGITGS
In short: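 hPXR-LucHepG2 cells in phenol red-free DMEM with 5% charcoal-stripped FBS, 2000 cells/well, attached 5 h, then exposed 24 h at 37C to compounds; rifampicin as positive agonist control (2.8 nM–92 uM). Luciferase luminescence read.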

[16] = target: Nuclear receptor subfamily 1 group I member 2 (Homo sapiens) (UniProt O75469); assay: Dual reporter qHTS for antagonist of Pregnane X Receptor (hPXR) against the NCATS DSHEA and TCM libraries: Luminescence Readout (AID 1920060); note: 0% is about no effect
In short: (§2)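 Rifampicin-stimulated (2 uM final) hPXR-luciferase HepG2 cells were treated for 24 h with DSNP/TCM substances. Viability came from CellTiter-Fluor fluorescence, reporter activity from ONE-Glo luminescence.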

[17] = Dual reporter qHTS for antagonist of Pregnane X Receptor (hPXR) against the NCATS DSHEA and TCM libraries: Fluorescence Readout (AID 1920061); note: 0% is about no effect
In short: as §2

[18] = measured here: PEO1 parental Z-AUC

O=C(O)C1CN(Cc2ccc(-c3nc4cc(Cc5ccccc5F)ccc4s3)c(F)c2)C1
inactive: activity, negative = inhibition [1] -8.84% [at 9.52 µM] | activity change, negative = inhibition [2] 8.48% [at 9.73 µM] | activity change, negative = inhibition [3] -1.19% [at 11.6 µM] | activity, negative = inhibition [4] -0.199% [at 11.6 µM] | redox activity (% of DA3003) [5] -6.07% [at 11.5 µM]

Cc1cc(NC(=O)Nc2ccc(F)c(F)c2)n(-c2ccccc2)n1
inactive: Potency [1] | Potency [2] | Potency [3] | Potency [4] | Potency [5]

CCCCc1nc2cc(/C=C/C(=O)NO)ccc2n1CCN(CC)CC
-0.293: Z-AUC ([6]; measured here: PEO4 Z-AUC)
inactive: Potency [1] | Potency [2] | Potency [3] | Potency [4] | Potency [5] | Z-AUC [6] 0.0461
-0.0677: Z-AUC [6, 18]

CN[C@H](CC(C)C)C(=O)N[C@H]1C(=O)N[C@@H](CC(N)=O)C(=O)N[C@H]2C(=O)N[C@H]3C(=O)N[C@H](C(=O)N[C@H](C(=O)O)c4cc(O)cc(O)c4-c4cc3ccc4O)[C@H](O[C@H]3C[C@](C)(N)[C@@H](O)[C@H](C)O3)c3ccc(c(Cl)c3)Oc3cc2cc(c3O[C@@H]2O[C@H](CO)[C@@H](O)[C@H](O)[C@H]2O[C@H]2C[C@](C)(NCc3ccc(-c4ccc(Cl)cc4)cc3)[C@@H](O)[C@H](C)O2)Oc2ccc(cc2Cl)[C@H]1O
inactive: Potency [1] | Potency [2] | Potency [7] | Potency [4] | Potency [5]

Cc1c2cc(c(C(=O)O)c1C)OC1OC(C(O)C(O)C1O)C(O)C(O)C1OC(O2)C(O)C(O)C1O (stereo not given)
inactive: Potency [1] | Potency [2] | Potency [3] | Potency [4] | Potency [5]

O=C(/C=C\n1cnc(-c2cc(C(F)(F)F)cc(C(F)(F)F)c2)n1)N1CC(F)(F)C1
-1.38: Z-AUC ([6]; measured here: PEO4 Z-AUC)
inactive: Potency [1] | Potency [2] | Potency [3] | Potency [4] | Potency [5] | Z-AUC [6] -0.848
-1.85: Z-AUC [6, 18]

CCCCNc1ncc2c(-c3ccc(CN4CCN(C)CC4)cc3)cn(C3CCC(O)CC3)c2n1 (stereo not given)
-1.06 and -0.682: Z-AUC [6, 18]
-1.13 and -0.785: Z-AUC ([6]; measured here: PEO4 Z-AUC)
inactive: Potency [1] | Potency [2] | Potency [3] | Potency [4] | Z-AUC [6] -1.53 and -0.825

CCNCc1nc2c(N)nc3ccccc3c2n1CC(C)(C)O
inactive: Potency [1] | Potency [2] | Potency [3] | Potency [4] | Potency [5] | Z-AUC [6] -0.12
0.65: Z-AUC [6, 18]
0.404: Z-AUC ([6]; measured here: PEO4 Z-AUC)

COc1ccc(C2COc3cc(O)ccc3C2)c(O)c1 (stereo not given)
inactive: Potency [1] | Potency [2] | Potency [7] | Potency [4] | Potency [5]

Cn1nnc(-c2ccc(-c3ccc(N4C[C@H](CO)OC4=O)cc3F)cn2)n1
inactive: Potency [1] | Potency [2] | Potency [7] | Potency [4] | Potency [5]

COc1ccc(CCO[C@@H]2O[C@H](CO[C@@H]3OC[C@H](O)[C@H](O)[C@H]3O)[C@@H](O)[C@H](O)[C@H]2O)cc1
inactive: Potency [1] | Potency [2] | Potency [4] | Potency [5]
active: Potency [7] 10.3 µM

C=C1CC[C@@H]2[C@@](C)(CO[C@@H]3O[C@H](CO)C(O)[C@H](O)C3O)[C@H](O)CC[C@@]2(C)[C@@H]1CC/C(C)=C/CO (stereo not given in full)
inactive: Potency [1] | Potency [2] | activity change, negative = inhibition [3] -1.11% [at 11.6 µM] | redox activity (% of DA3003) [5] 11.9% [at 11.5 µM]

COc1c2c(c(C)c3c1C(=O)OC3)O[C@@]1(C)CCC3(C(C)(C)O)OC(=O)CC[C@]3(C)[C@H]1C2 (stereo not given in full)
inactive: Potency [1] | Potency [2] | Potency [7] | Potency [4] | Potency [5]

CC1CC[C@]2(C(=O)O)CC[C@]3(C(=O)O)C(=CCC4[C@@]5(C)CC[C@H](OC6OC(C)C(O)C(OC7OC(CO)C(O)C(O)C7O)C6O)C(C)(C)C5CC[C@]43C)C2C1C (stereo not given in full)
inactive: Potency [1] | Potency [2] | Potency [3] | Potency [4] | Potency [5] | outcome [8] | outcome [9] | Potency [10] | outcome [11] | Potency [12] | max response [13] -1.38% | outcome [14] | outcome [15] | outcome [16] | outcome [17]

O=C(/C=C/c1cccc(S(=O)(=O)Nc2ccccc2)c1)NO
-1.35: Z-AUC ([6]; measured here: PEO4 Z-AUC)
-1.03: Z-AUC [6, 18]
inactive: Potency [1] | Potency [2] | Potency [3] | Potency [4] | Potency [5] | Z-AUC [6] -0.934

C/C=C/c1ccc(O[C@@H]2O[C@H](CO)[C@@H](O)[C@H](O)[C@H]2O)c(OC)c1
inactive: Potency [1] | Potency [2] | Potency [3] | Potency [5]

COc1cc(-c2ncn(/C=C\C(=O)OC(C)C)n2)cc(C(F)(F)F)c1
inactive: Potency [1] | Potency [2] | Potency [7] | Potency [4]

COC(=O)C1=CO[C@@H](O[C@@H]2O[C@H](CO[C@@H]3O[C@H](COC(=O)/C=C/c4cc(OC)c(O)c(OC)c4)[C@@H](O)[C@H](O)[C@H]3O)[C@@H](O)[C@H](O)[C@H]2O)[C@@H]2C(CO)=CC[C@H]12
active: Potency [7] 7.93 µM
inactive: Potency [1] | Potency [2] | Potency [4] | Potency [5]

COc1ccc(-n2[nH]c(=O)c3[nH]c4cc(Cl)ccc4c(=O)c3c2=O)c(C)c1
inactive: Potency [1] | Potency [2] | Potency [3] | Potency [5]
